Data from PMC4336329 (PLoS ONE, 2015).
Among all 310,000 compounds or so, about 14,000 (4.5%) showed an effect of 50% or more. Effects have a minus sign here. Only a selection was taken, and strong results are over-represented in it overall.

target: human ether-à-go-go-related gene (hERG) potassium channel (human, UniProt Q12809); assay: primary screen, population patch clamp on CHO cells stably expressing hERG; higher = less effect of the substance
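Note: peak tail current of the secondary pulse compared with the same well before compound.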

Chain of human ether-à-go-go-related gene (hERG) potassium channel (Q12809 whole entry, looked up): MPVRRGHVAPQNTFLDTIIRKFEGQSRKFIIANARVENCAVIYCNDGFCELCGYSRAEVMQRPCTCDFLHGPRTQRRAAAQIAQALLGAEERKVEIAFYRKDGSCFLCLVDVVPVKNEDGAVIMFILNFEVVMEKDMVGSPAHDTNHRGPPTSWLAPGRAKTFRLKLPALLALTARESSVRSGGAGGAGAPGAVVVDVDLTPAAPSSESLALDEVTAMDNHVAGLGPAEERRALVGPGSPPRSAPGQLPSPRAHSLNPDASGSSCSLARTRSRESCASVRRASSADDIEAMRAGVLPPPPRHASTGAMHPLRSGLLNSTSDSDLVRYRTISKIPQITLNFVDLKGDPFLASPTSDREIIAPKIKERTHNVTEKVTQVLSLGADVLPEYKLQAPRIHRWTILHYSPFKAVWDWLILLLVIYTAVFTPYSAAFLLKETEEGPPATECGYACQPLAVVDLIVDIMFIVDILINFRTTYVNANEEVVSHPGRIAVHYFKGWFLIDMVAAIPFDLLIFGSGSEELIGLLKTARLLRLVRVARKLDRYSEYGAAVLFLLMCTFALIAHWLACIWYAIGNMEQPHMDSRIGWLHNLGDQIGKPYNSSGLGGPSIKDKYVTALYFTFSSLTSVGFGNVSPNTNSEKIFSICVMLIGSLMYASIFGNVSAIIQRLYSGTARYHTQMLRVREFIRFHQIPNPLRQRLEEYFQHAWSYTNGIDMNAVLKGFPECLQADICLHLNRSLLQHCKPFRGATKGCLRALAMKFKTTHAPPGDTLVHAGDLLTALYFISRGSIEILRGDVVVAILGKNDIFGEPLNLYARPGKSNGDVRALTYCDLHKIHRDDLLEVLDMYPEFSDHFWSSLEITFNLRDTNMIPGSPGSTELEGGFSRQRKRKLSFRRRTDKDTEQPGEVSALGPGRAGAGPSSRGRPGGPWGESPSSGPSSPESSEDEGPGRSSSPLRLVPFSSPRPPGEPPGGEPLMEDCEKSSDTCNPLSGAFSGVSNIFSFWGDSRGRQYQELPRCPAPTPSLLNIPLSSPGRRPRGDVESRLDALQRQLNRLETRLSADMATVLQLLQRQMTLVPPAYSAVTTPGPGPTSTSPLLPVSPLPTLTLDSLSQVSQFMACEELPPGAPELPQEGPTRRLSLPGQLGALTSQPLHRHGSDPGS

Structure (SMILES)	hERG current change (%, negative = inhibition) at 10uM
COc1ccc(Nc2ncnc3ccc([N+](=O)[O-])cc23)c(OC)c1	-0.867%
CCOC(=O)c1oc2ccccc2c1COC(=O)CNC(=O)c1cccc(C)c1	3.66%
Cc1cc(C)c(N(C(=O)c2csnn2)C(C(=O)NC(C)(C)C)c2ccncc2)c(C)c1 (centres unmarked)	9.01%
CC1CCCCC1NC1CCN(C)CC1 (centres unmarked)	23.9%
Cc1ccc(OCC(=O)NCCNC(=O)c2ccncc2)cc1C	15.9%
CCCCN(C)CCNC(=O)c1cc2c(-c3cccc(OC)c3)nn(C)c2s1	-49.5%
CCCCn1c(=N)n(CC(O)COc2ccc(C)cc2)c2ccccc21.Cl (centres unmarked)	-81.8%
O=C(O)CCCC(=O)N1N=C(c2ccco2)CC1c1ccco1 (centres unmarked)	9.6%
COc1cccc(C(=O)NC2CC3CCCC(C2)N3CC(=O)Nc2ccccc2)c1.Cl (centres unmarked)	-54.4%
O=c1cc(Nc2ccc3c(c2)OCCO3)[nH]c(=O)n1-c1ccc(Cl)cc1	-0.327%
Cc1ccc(-n2cc(CNCC3CC(=O)N(C4CC4)C3)c(-c3cccc(C)c3)n2)cc1 (centres unmarked)	-71.9%
CCOC(=O)C1CCCN(c2nc3ccccc3nc2C(C#N)C(=O)OC(C)C)C1 (centres unmarked)	8.39%
COc1cccc(NC(=O)[C@H](NC(=O)[C@@H]2Cc3ccccc3CN2)c2ccccc2)c1	-76.4%
Cn1c(=O)[nH]c2ccc([N+](=O)[O-])nc21	9.62%
Cc1ccc(C)c(C(=O)Nc2cc(C)nn2-c2nc(C)cc(C)n2)c1	3.98%
Cc1ccc(C(=O)COC(=O)c2ccccc2NC(=O)c2ccccc2)cc1[N+](=O)[O-]	4.55%
O=C(NNc1ncnc2c1cnn2-c1ccc(F)cc1)c1cccs1	6.55%
Cc1ccc(NS(=O)(=O)c2cccs2)c(C)c1	-2.42%
O=C(Cn1cnc2c(nnn2Cc2ccccc2F)c1=O)NCC1CCCO1 (centres unmarked)	-3.88%
Cl.N[C@@H](Cc1c[nH]c2ccccc12)c1nnc(SCc2c(F)cccc2Cl)o1	1.99%
CN(C)CCN(C(=O)c1ccco1)c1nc2cc3c(cc2s1)OCCO3.Cl	-32.8%
CN(C)CCn1c(=O)n(-c2ccc(F)cc2)c(=O)c2c3c(sc21)CCCCC3	-18.6%

Structure (SMILES)	hERG current change (%, negative = inhibition) at 10uM
NC(=O)C1CCN(C(=O)CSc2nc3ccccc3[nH]2)CC1	4.06%
COC(=O)CCC(=O)OC1(C)C(=O)C=C2C=C(C3CC3)N(CCCCO)C=C2C1=O (centres unmarked)	4.26%
Cc1nn(C)c(C)c1/C=C1/CC2C3CC=C4CC(O)CCC4(C)C3CCC2(C)C1=O (centres unmarked)	-8.03%
Cc1ccc(S(=O)(=O)Cc2ccc(C(=O)N3CCc4ccccc4C3)o2)cc1	-62.2%
CN(Cc1ccccc1)C(=O)C1CCN(S(=O)(=O)c2ccc(-n3cnnn3)cc2)CC1	-75.2%
Cc1[nH]c(C)c2c(=O)[nH]ncc12	16.6%
COCC(O)CSc1c([N+](=O)[O-])nc(C)n1Cc1ccc(OC)c([N+](=O)[O-])c1 (centres unmarked)	-2.82%
COc1ccc(C(C)(C)C)cc1NC(=O)c1cc(S(=O)(=O)N(C)C)ccc1N1CCCC1	-60%
COCc1ccc(C(=O)N2CCCC(C(=O)c3cccc(C(F)(F)F)c3)C2)o1 (centres unmarked)	-0.276%
COc1ccccc1C(=O)NCC(=O)N=Nc1c(O)n(C(C)C)c2ccccc12	-7.32%
C=CCNC(=S)Nc1ccc(OC)c(S(=O)(=O)N2CCOCC2)c1	-10.3%
COCCN=C1Sc2nc3c(C)cccc3cc2CN1Cc1ccco1	8.49%
O=C(CCc1ccccc1)NNC(=O)c1ccc(NC(=O)c2ccccc2)cc1	2.53%
CC(C)c1onc(C(=O)N2CCN(c3ccc(F)cc3)CC2)c1[N+](=O)[O-]	-19.9%
COc1cc(C(C)=O)ccc1OCC(O)CN1CCN(c2ccccn2)CC1 (centres unmarked)	-9.62%
CCc1ccc2[nH]c(=O)c(CN(CCN(C)C)C(=O)Nc3ccccc3OC)cc2c1	-64.7%
Cc1ccc2c(CC(=O)OC(C)C(=O)Nc3ncc(Cl)cc3Cl)coc2c1 (centres unmarked)	-28.2%
O=CN1CCCN(Cc2nc(-c3cccc(Cl)c3)no2)CC1	-13.3%
O=C(Nc1ccnn1C1CCN(Cc2cccc(OCCO)c2)CC1)C1CC1	0.219%
CCN(CC(=O)NCc1cccs1)C(=O)c1ccc(S(=O)(=O)N(CC)c2ccccc2)cc1	-61.4%
Clc1ccc(Cn2ncc3c(N4CCCC4)ncnc32)cc1	-56.7%
CSc1sc(C)cc1/C=N/O	6.46%
